Measurements as given in PubChem BioAssay.
Activity calls are given as the source filed them.

Key:
[1] = test system: XIP peptide (Xip251-270) binding; assay: XIP fragment 251-270 binding compounds – biochemical, small-molecule microarray, fluorescence 635/667 nm, 0.1 µg/mL protein, primary screen (AID 1182); conditions: fluorescent protein binding, 635 nm, higher = more signal, called active from +8 up or from −8 down
[2] = test system: XIP peptide (Xip251-270); assay: compounds binding XIP fragment 251-270 – biochemical, small-molecule microarray, fluorescence 635/667 nm, 0.5 µg/mL protein, primary screen (AID 1183); conditions: fluorescence 635 nm, higher = more signal
[3] = blood-stage malaria parasite viability loss – strain 3D7, DAPI fluorescence, 100 nL, primary screen (AID 1184);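 further: parasites grown inside human red blood cells in medium with human serum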; conditions: P. falciparum 3D7 growth, 3 d, higher = more signal
[4] = biological target: Homeobox protein Hox-A13 (Mus musculus) (UniProt Q62424); assay: disruptors of Hoxa13 oligonucleotide interaction – biochemical, fluorescence polarization, labeled oligonucleotide, primary screen (AID 1185); conditions: Hoxa13:DNA binding, 15 min, higher = more signal, called active from +8 up or from −8 down
Chain of Homeobox protein Hox-A13 (Mus musculus) (Q62424 whole entry, looked up): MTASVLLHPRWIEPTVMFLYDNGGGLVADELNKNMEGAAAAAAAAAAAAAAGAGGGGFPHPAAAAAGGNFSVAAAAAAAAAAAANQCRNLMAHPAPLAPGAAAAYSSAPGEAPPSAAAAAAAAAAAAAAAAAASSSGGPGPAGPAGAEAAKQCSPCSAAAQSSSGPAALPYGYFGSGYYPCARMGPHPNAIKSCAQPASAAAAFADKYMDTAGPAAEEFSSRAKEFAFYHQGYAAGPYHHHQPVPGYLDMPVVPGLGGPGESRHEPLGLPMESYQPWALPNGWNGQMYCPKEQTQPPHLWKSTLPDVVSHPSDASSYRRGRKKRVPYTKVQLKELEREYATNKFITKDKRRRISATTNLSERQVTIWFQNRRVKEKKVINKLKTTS

Structure (SMILES): COc1ccc(COC(=O)NN=C2C[C@@H](O)[C@@H](O)[C@@H]3[C@@H]4C(=O)N(c5ccc(F)cc5F)C(=O)[C@@H]4CC[C@@H]23)cc1
- composite z-score [1]: -0.413 (inactive)
- composite z-score [2]: -0.0386
- z-score [3]: -0.351
- z-score [4]: -3.33 (inactive)

Structure (SMILES): CO[C@@H]1COC(=O)[C@H](C)NC(=O)[C@@H](C)COC(=O)CCC[C@H]1C
- composite z-score [1]: 0.144 (inactive)
- composite z-score [2]: 0.652
- z-score [3]: -0.0339
- z-score [4]: -2.16 (inactive)

Structure (SMILES): C[C@@H](c1ccccc1)N1C(=O)[C@H]2[C@H]3[C@H](O)C=CC(=O)[C@@H]3CC[C@H]2C1=O
- composite z-score [1]: 0.146 (inactive)
- composite z-score [2]: 0.014
- z-score [3]: -0.173
- z-score [4]: -0.308 (inactive)

Structure (SMILES): O=C1C2=CC[C@H]3C(=O)N(Cc4ccc5c(c4)OCO5)C(=O)[C@H]3[C@H]2[C@H](O)[C@@H]2O[C@H]12
- composite z-score [1]: 0.225 (inactive)
- composite z-score [2]: 0.0823
- z-score [3]: 1.68
- z-score [4]: -0.229 (inactive)

Structure (SMILES): CO[C@H]1COC(=O)[C@H](C)COC(=O)CC=C[C@@H](C)[C@H](OC)COC(=O)CC=C[C@@H]1C
- composite z-score [1]: 0.159 (inactive)
- composite z-score [2]: -0.0452
- z-score [3]: 1.7
- z-score [4]: 0.149 (inactive)

Structure (SMILES): CO[C@@H]1COC(=O)CCC[C@@H](C)[C@H](OC)COC(=O)CCC[C@H]1C
- composite z-score [1]: -0.201 (inactive)
- composite z-score [2]: 0.201
- z-score [3]: -0.0787
- z-score [4]: -1.03 (inactive)

Structure (SMILES): CC(=O)OC[C@H]1O[C@H](C#CCCCc2ccccc2)C=C[C@@H]1OC(C)=O
- composite z-score [1]: 1.05 (inactive)
- composite z-score [2]: 0.505
- z-score [3]: -0.107
- z-score [4]: -5.95 (inactive)

Structure (SMILES): CCN1C(=O)[C@H]2[C@H]3[C@H](O)[C@H](O)CC(=NOC[C@@H](C)[C@H](OCc4ccccc4)C(C)C)[C@@H]3CC[C@H]2C1=O
- composite z-score [1]: 0.185 (inactive)
- composite z-score [2]: 0.757
- z-score [3]: 0.605
- z-score [4]: -6.43 (inactive)

Structure (SMILES): C#CCCCON=C1C[C@@H](O)[C@@H](O)[C@@H]2[C@@H]3C(=O)N(Cc4ccccc4)C(=O)[C@@H]3CC[C@H]12
- composite z-score [1]: 0.136 (inactive)
- composite z-score [2]: -0.102
- z-score [3]: -0.677
- z-score [4]: -3.05 (inactive)

Structure (SMILES): COC(=O)[C@@H]1CCCN1C(=O)[C@@H](C)CO
- composite z-score [1]: 0.446 (inactive)
- composite z-score [2]: 0.0063
- z-score [3]: -1.35
- z-score [4]: 1.64 (inactive)

Structure (SMILES): COc1ccc(O[C@H]2C=C[C@@H](c3ccccc3)O[C@@H]2COC(=O)CCC(C)=NOCC[C@@H]2C=C[C@H](OC(C)=O)[C@@H](COC(C)=O)O2)cc1
- composite z-score [1]: 0.543 (inactive)
- composite z-score [2]: 0.0553
- z-score [3]: -0.703
- z-score [4]: -4.08 (inactive)

Structure (SMILES): CCN1C(=O)[C@H]2[C@H]3[C@H](O)C=CC(=O)[C@@H]3CC[C@H]2C1=O
- composite z-score [1]: -0.638 (inactive)
- composite z-score [2]: -0.0737
- z-score [3]: 1.02
- z-score [4]: 0.116 (inactive)

Structure (SMILES): COC(=O)C1=C(C)[C@@H](O)[C@@H](C)[C@H](c2c(OC)c(OC)c(C)c(OC)c2OC)O1
- composite z-score [1]: -0.252 (inactive)
- composite z-score [2]: 0.562
- z-score [3]: -0.717
- z-score [4]: -0.388 (inactive)

Structure (SMILES): CO[C@@H]1COC(=O)CC=C[C@@H](C)[C@@H]2C=C[C@@H](O)[C@@H](COC(=O)CC=C[C@H]1C)O2
- composite z-score [1]: 0.794 (inactive)
- composite z-score [2]: -0.317
- z-score [3]: 0.328
- z-score [4]: -0.816 (inactive)

Structure (SMILES): COC(=O)CC=C[C@@H](C)[C@H](OC)c1ccccc1Br
- composite z-score [1]: -0.575 (inactive)
- composite z-score [2]: -0.412
- z-score [3]: 0.805
- z-score [4]: -0.0487 (inactive)

Structure (SMILES): CCN1C(=O)[C@H]2[C@H]3[C@H](O)[C@H](O)CC(=NO[C@@H]4O[C@H](CO)[C@@H](O)[C@H](O)[C@H]4O)[C@@H]3CC[C@H]2C1=O
- composite z-score [1]: -0.232 (inactive)
- composite z-score [2]: -0.321
- z-score [3]: 1.82
- z-score [4]: -0.0696 (inactive)

Structure (SMILES): CCOC(=O)[C@H](Cc1ccccc1)NC(=O)CCC1CC(OC(=O)NCc2ccc3c(c2)OCO3)CC2(CCCC(COC(=O)NCC3CCCCC3)O2)O1 (stereo not given in full)
- composite z-score [1]: -0.292 (inactive)
- composite z-score [2]: 0.646
- z-score [3]: -1.96
- z-score [4]: -2.6 (inactive)

Structure (SMILES): CC(C)(C)N1C(=O)[C@H]2[C@H]3[C@H](O)[C@H](O)CC(=NO[C@@H]4O[C@H](CO)[C@@H](O)[C@H](O)[C@H]4O)[C@@H]3CC[C@H]2C1=O
- composite z-score [1]: 1.16 (inactive)
- composite z-score [2]: 0.26
- z-score [3]: 2.01
- z-score [4]: 0.0059 (inactive)

Structure (SMILES): O=C1C[C@@H](O)[C@@H](O)[C@@H]2[C@@H]3C(=O)N(Cc4ccc5c(c4)OCO5)C(=O)[C@@H]3CC[C@@H]12
- composite z-score [1]: 0.0648 (inactive)
- composite z-score [2]: 0.353
- z-score [3]: -0.522
- z-score [4]: -0.682 (inactive)

Structure (SMILES): CO[C@@H]1COC(=O)CC=C[C@@H](C)[C@@H]2C=C[C@H](O)[C@@H](COC(=O)CCC[C@H]1C)O2
- composite z-score [1]: 0.0426 (inactive)
- composite z-score [2]: 0.152
- z-score [3]: 0.149
- z-score [4]: -0.262 (inactive)

Structure (SMILES): COC(=O)[C@H](C)NC(=O)CCC1CC(OC(=O)NCCc2ccc(F)cc2)CC2(CCCC(COC(=O)NCC(c3ccccc3)c3ccccc3)O2)O1 (stereo not given in full)
- composite z-score [1]: 0.477 (inactive)
- composite z-score [2]: 0.577
- z-score [3]: -1.32
- z-score [4]: -4.47 (inactive)

Structure (SMILES): O=C(NN=C1C[C@@H](O)[C@@H](O)[C@@H]2[C@@H]3C(=O)N(c4cccc(Oc5ccccc5)c4)C(=O)[C@@H]3CC[C@H]12)OCc1ccccc1
- composite z-score [1]: -0.132 (inactive)
- composite z-score [2]: 0.0323
- z-score [3]: -1.43
- z-score [4]: -3.8 (inactive)

Structure (SMILES): CCOC(=O)NN=C1C[C@@H](O)[C@@H](O)[C@@H]2[C@@H]3C(=O)N(C4CCCCC4)C(=O)[C@@H]3CC[C@@H]12
- composite z-score [1]: 0.311 (inactive)
- composite z-score [2]: 0.101
- z-score [3]: 1.51
- z-score [4]: -0.86 (inactive)

Structure (SMILES): COC(=O)C1=C(C)N(Cc2ccccc2)[C@]23O[C@](C(=O)OC)(C(=O)N2[C@@H]1c1ccccc1)[C@H]1CCOC(=O)[C@H]13
- composite z-score [1]: 0.303 (inactive)
- composite z-score [2]: -0.202
- z-score [3]: -0.303
- z-score [4]: -4.7 (inactive)

Structure (SMILES): CCOC(=O)[C@H](CC(C)C)NC(=O)CCC1CC(OC(=O)NCCc2ccc(F)cc2)CC2(CCCC(COC(=O)NCc3ccccc3)O2)O1 (stereo not given in full)
- composite z-score [1]: 0.137 (inactive)
- composite z-score [2]: 0.461
- z-score [3]: -2.06
- z-score [4]: -7.01 (inactive)

Structure (SMILES): CC(C)[C@H](NC(=O)OC(C)(C)C)[C@@H](O)CC(=O)OC(C)(C)C
- composite z-score [1]: -0.182 (inactive)
- composite z-score [2]: -0.4
- z-score [3]: -1.75
- z-score [4]: -0.799 (inactive)

Structure (SMILES): CC(C)=NOCc1ccc(-c2cc(-c3ccccc3)no2)cc1
- composite z-score [1]: -0.191 (inactive)
- composite z-score [2]: -0.0722
- z-score [3]: 0.382
- z-score [4]: 0.736 (inactive)

Structure (SMILES): CC(C)CON=C1C[C@@H](O)[C@@H](O)[C@@H]2[C@@H]3C(=O)N(C[C@@H]4CCCO4)C(=O)[C@@H]3CC[C@H]12
- composite z-score [1]: -0.125 (inactive)
- composite z-score [2]: 0.0241
- z-score [3]: -0.421
- z-score [4]: -1.58 (inactive)

Structure (SMILES): C[C@@H]1C=CCC(=O)OC[C@H](C)C(=O)N2CCC[C@H]2C(=O)OC1
- composite z-score [1]: -0.318 (inactive)
- composite z-score [2]: 0.827
- z-score [3]: 0.207
- z-score [4]: -0.596 (inactive)

Structure (SMILES): CCN1C(=O)[C@H]2[C@H]3[C@H](O)[C@H](O)CC(=NOC(C)CN4CCCCc5nc(C)c(C)cc54)[C@@H]3CC[C@H]2C1=O (stereo not given in full)
- composite z-score [1]: 0.746 (inactive)
- composite z-score [2]: 0.196
- z-score [3]: 0.0706
- z-score [4]: -1.48 (inactive)

Structure (SMILES): CC[C@@H](c1ccccc1)n1c(=O)n2n(c1=O)[C@H]1[C@H](O)[C@@H]3O[C@@H]3C(=NOCC=C(C)CCC=C(C)C)[C@H]1CC2
- composite z-score [1]: 0.17 (inactive)
- composite z-score [2]: 0.4
- z-score [3]: -0.444
- z-score [4]: -3.96 (inactive)

Structure (SMILES): Cc1cc2c(c(=O)o1)[C@H](O)[C@H]1O[C@H]1C2=O
- composite z-score [1]: 0.326 (inactive)
- composite z-score [2]: -0.311
- z-score [3]: -0.811
- z-score [4]: -4.87 (inactive)

Structure (SMILES): C[C@@H]1C=CCC(=O)OC[C@H](C)C(=O)OC[C@H]2O[C@H]1C=C[C@H]2O
- composite z-score [1]: 0.0137 (inactive)
- composite z-score [2]: 0.756
- z-score [3]: -0.315
- z-score [4]: -1.13 (inactive)

Structure (SMILES): O=C1C[C@@H](O)[C@@H](O)[C@@H]2[C@@H]3C(=O)N(c4ccc(F)cc4F)C(=O)[C@@H]3CC[C@@H]12
- composite z-score [1]: 0.0164 (inactive)
- composite z-score [2]: -0.0741
- z-score [3]: 0.452
- z-score [4]: -0.595 (inactive)

Structure (SMILES): CC(CCN1CCCCc2nc(C)c(C)cc21)=NOC(C)CN1CCCc2nc(C)c(C)cc21 (stereo not given)
- composite z-score [1]: 0.829 (inactive)
- composite z-score [2]: 0.731
- z-score [3]: 0.507
- z-score [4]: -10.5 (active)
